# Calls of active or inactive are those of the source. Rule for the calls: active = hit-call score of the fitted dose curve at least 0.9, where 1 is the maximum; inactive = score below 0.9.
# Read-out: matrix metalloproteinase-3 (MMP3), MMP3 (gene 4314)
# Assay: LTEA_HepaRG_MMP3: Life Technologies and Expression Analysis (LTEA) Assay for matrix metalloproteinase-3 (MMP3) using HepaRG (AID 2283519)
# Conditions: mRNA level, 48 h; actives raise or lower the signal
# Experimental: LTEA_HepaRG is a cell based, multiplexed-readout assay that uses HepaRG, a human liver cell line, with measurements taken at 48 hours after chemical dosing on a 96-well plate.LTEA_HepaRG_MMP3 is one of 102 assay component(s) measured in the LTEA HepaRG cell culture assay. It is a marker of Fibrosis.Data from the assay component LTEA_HepaRG_MMP3 was analyzed into 1 endpoint. This assay endpoint, LTEA_HepaRG_MMP3, was analyzed with bidirectional fitting relative to DMSO as the negative control and baseline of activity. Using a type of inducible reporter, measures of mRNA induction for gain or loss-of-signal activity can be used to understand regulation of transcription factor activity. To generalize the intended target to other relatable targets, this assay endpoint is annotated to the protease intended target family, where the subfamily is matrix metalloproteinase.
# A total of 1060 chemcials from the ToxCast library were tested in eight-point concentration-response experiments. Cell culture and cytotoxicity assays were conducted at Thermo Fisher Scientific's Custom Services facility (Madison, WI). A single lot of human HepaRG cells (Thermo Fisher Scientific, Frederick, MD) was used for the cell culture experiments. 96-well format collagen type I coated plates of human HepaRG cells were prepared using established methods. Briefly, cryopreserved HepaRG cells were thawed, plated at a density of approximately 100,000 cells/well in HepaRG Thaw, Plate, and General Purpose media (HPRG770, Thermo Fisher Scientific), and incubated for 48 hours. 0.5% DMSO was selected as vehicle control to balance the requisite need of DMSO in HepaRG cultures to maintain differentiation (for example, baseline metabolism, proportions of hepatocytes vs. cholangiocytes), while enabling further hepatic receptor pathway activation (for example, PXR and CAR) in response to chemical exposure. 48 hours after plating, the culture medium was replaced with HepaRG Serum-Free Incudtion Media. Cells were exposed to each test chemical in duplicate and maintained in CO2 incubators for another 48 hours. Chemical plates were thawed to room temperature and 200x concentrations of treatment groups were prepared. 8-point conentration-reponse curves were made with the highest exposure at 100 uM, followed by half-log dilutions, all in 0.5% DMSO. Each test plate contained variouse controls, induction positive controls (1mM phenobarbital), cytotoxicity positive controls ([…] aflatoxin B1), vehicle controls (0.5% DMSO), and total lysis controls (0.5% DMSO). Cell morphology images were taken using an Essen IncuCyte FLR automated microscope, with six 96-well plates imaged in about 24 minutes. Images were captured and exported and JPEG files. Spent culture media was transfered to black-well plates for the LDH assay, and remaining media was sorted at -80 C for later use. Cells were treated with RLT buffer and frozen until shipped for gene expression analysis. Total RNA was isolated from the cell suspension in 75 uL of Buffer RLT (Qiagen, Germantown, MD 20874) by Quintiles/Expression Analysis (Durham, NC) using a custom isolation procedure. Total RNA from each plate well was transferred to a preamplification plate. Fluidigm's 96.96 Dynamic ArrayTM (Fluidigm, Amsterdam, the Netherlands) technology was used for gene expression analyses by quantitative reverse transcription polymerase chain reaction (qRT-PCR, performed by Quintiles/Expression Analysis, Durham, NC)89. Standard TaqManTM Assays (Applied Biosystems/ThermoFisher Scientific, Foster City, CA) were used to assess the expression of 93 genes selected based on their selectivity and sensitivity to important hepatic receptors known to be modulated by environmental chemicals; importance in human hepatocyte functionality; and hepatotoxicity. […]
Compound,outcome,AC50
CC(C)=CCC/C(C)=C\CO,inactive,–
CCCC(=O)OCC,inactive,–
COc1ccc(/C=C/S(=O)(=O)NC(=O)c2ccc(C)cc2Cl)cc1,inactive,–
O=C(NS(=O)(=O)/C=C/c1ccccc1)c1ccc(F)cc1Cl,inactive,–
CC/C(=C\C(=N/O)C(N)=O)C(C)[N+](=O)[O-] (stereo not given),inactive,–
CCn1nc(Cc2ccccc2)cc1C1CCN(C[C@H]2C[C@H](N(C)[C@@H](C(=O)O)C(C)C)C[C@@H]2c2cccc(F)c2)CC1,inactive,–
CC1(C)C(=O)N(Br)C(=O)N1Br,inactive,–
O=P(OC(CCl)CCl)(OC(CCl)CCl)OC(CCl)CCl,–,23.3 µM (active)
CCCCCCCCCCCCc1ccccc1,inactive,–
CN(C)c1ccc(N=NS(=O)(=O)O)cc1,inactive,–
Clc1nc(Cl)c(Cl)c(Cl)c1Cl,inactive,–
CC(=O)c1ccc2c(c1)[C@H](NC(=O)c1ccc(F)cc1)[C@@H](O)C(C)(C)O2,inactive,–
CNCc1ccc(NC(=O)c2c[nH]c3c2C(=O)CCC3)cc1,inactive,–
CC(C)(O)c1coc(S(=O)(=O)NC(=O)Nc2c3c(cc4c2CCC4)CCC3)c1,inactive,–
C=CCCCCCCCCC(=O)O,inactive,–
CC(O)CN(CCN(CC(C)O)CC(C)O)CC(C)O (stereo not given),inactive,–
Cc1ccc(S(=O)(=O)O)cc1C,inactive,–
CCCCCCCCCCCCCCCO,inactive,–
CCOCCO,inactive,–
Nc1cccc(N)c1,inactive,–

Compound,outcome,AC50
Oc1ccc2c(c1)-c1ccccc1C2,inactive,–
NC(=O)NO,inactive,–
O=c1[nH]c2ccc(S(=O)CCN3CCC(Cc4ccc(F)cc4)CC3)cc2o1 (stereo not given),inactive,–
CCOc1cccc(-n2cc(C(=O)N3CCN(c4cc(C(=O)O)c5ccccc5c4)CC3)nc2-c2ccc(C)cc2)c1,inactive,–
Cn1c(=O)cc(Oc2ccc(F)cc2F)c2cnc(NCC(C)(C)O)nc21,–,22.1 µM (active)
CC(=O)OCCC(C)C,inactive,–
CCCCCCc1ccc(O)cc1O,inactive,–
CC(C)CCCCCCCOC(=O)CCCCC(=O)OCCCCCCCC(C)C,inactive,–
CC(C)=CCCC(C)CCO (stereo not given),inactive,–
COc1ccc2sc(C(=O)Nc3nnn[nH]3)c(OC(C)C)c2c1,–,27.1 µM (active)
COCCOc1cc2cc(C(=O)NC3CCN(C(C)C)CC3)n(CC(=O)Nc3ccc(Cl)cn3)c2cn1,inactive,–
CC[C@H]1CC[C@H](NCc2cc3c(cc2OC)[C@H]2C[C@H]2C(=O)N3C)[C@H](c2ccccc2)N1,inactive,–
O=C1CCCCCN1,inactive,–
CNS(=O)(=O)c1cc(C(=O)N2CCC(CCN3C4CCC3CC(n3c(C)nc5ccccc53)C4)(c3cccc(F)c3)CC2)c(Cl)cc1F (stereo not given),inactive,–
CCNc1ccccc1,inactive,–
O=C(O)c1cccc(Oc2ccccc2)c1,inactive,–
Cc1ccc(O)cc1,inactive,–
O=C(O)CCN(C1(C(=O)NO)CCCC1)S(=O)(=O)c1ccc(Oc2ccc(F)cc2)cc1,inactive,–
C[C@](N)(Cc1ccc(O)c(O)c1)C(=O)O,inactive,–
COC(=O)CC(=O)OC,inactive,–

# Reference: PubChem BioAssay (EPA / NIEHS)
